Structures can show the parent of a compound that is named as a salt. ± gives the standard deviation of the averaged measurements.
tested on: Toxoplasma gondii RH (in HFF); assay: parasite growth relative to the screen mean (all compounds = 100%); higher = less inhibition of parasite growth; conditions: 5 µM; 72 h; oxygen 21 %
Outline: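 Confluent human foreskin fibroblasts in 96-well plates received library compounds by pin transfer at 5 µM final, taken from 10 mM DMSO stocks. Within 2 h the cells were infected with RH β-Gal–GFP Toxoplasma at MOI 1:5 and cultured 72 h at 21% O2. A CPRG β-Gal assay read against in-plate standard curves gave parasite number, and growth is stated relative to the screen mean, where all compounds = 100%, averaged across two screens.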

First: CC(=O)N[C@@H](CC(=O)N[C@@H](CCC(=O)O)C(=O)O)C(=O)O [Spaglumic acid]
Second: CCCC[C@@H](C=O)NC(=O)[C@H](CC(C)C)NC(=O)OCc1ccccc1 [Calpeptin]
The parasite growth of the first is higher: 131 ± 6.6% for the first, 19.9 ± 4.8% for the second.

Compared with `C[C@H](NC[C@H](O)CP(=O)(O)Cc1ccccc1)c1ccc(Cl)c(Cl)c1`, `CC(C)N(CCC(=O)c1ccc2ccccc2c1)Cc1ccccc1` is lower in parasite growth: 108.5 ± 0.57% for the first, 77.6 ± 4.8% for the second.

First: CCc1c2c(nc3ccc(OC(=O)N4CCC(N5CCCCC5)CC4)cc13)-c1cc3c(c(=O)n1C2)COC(=O)[C@]3(O)CC
Second: CS(=O)(=O)c1ccc(Cn2c3c(c4cc(F)cc(F)c42)CCCC3CC(=O)O)cc1 (stereo not drawn)
The parasite growth of the first is lower: 59.8 ± 11% for the first, 120 ± 6.7% for the second.

`C[C@H]1O[C@H](O[C@H]2[C@H](O)[C@@H](O)[C@@H](O[C@H]3[C@H](O)[C@@H](O)C(O)O[C@@H]3CO)O[C@@H]2CO)[C@H](O)[C@@H](O)[C@@H]1N[C@H]1C=C(CO)[C@@H](O)[C@H](O)[C@H]1O` (stereo partly drawn) [Acarbose] and `CCC1=C(C)CN(C(=O)NCCc2ccc(S(=O)(=O)NC(=O)N[C@H]3CC[C@H](C)CC3)cc2)C1=O` [Glimepiride] are within error of each other in parasite growth: 114 ± 36% for the first, 149 ± 43% for the second.

Going from `S=C(S)N1CCCC1` [Pyrrolidinedithiocarbamate ammonium] to `N[C@@H]1CCN(O)C1=O`, the parasite growth rises from < 0% to 97.4 ± 22%.

Going from `CC1=C(/C=C/C(C)=C/C=C/C(C)=C/C(=O)Nc2ccc(O)cc2)C(C)(C)CCC1` [Fenretinide] to `CC1=C(/C=C/C(C)=C/C=C/C(C)=C/C(=O)O)C(C)(C)CCC1` [Retinoic acid], the parasite growth rises from 38 ± 8.6% to 85 ± 12%.

`Cc1noc(NS(=O)(=O)c2ccc(N)cc2)c1C` [Sulfisoxazole] and `CC(=O)NNC(=O)N1Cc2ccccc2Oc2ccc(Cl)cc21` are within error of each other in parasite growth: 108 ± 1.1% for the first, 136 ± 40% for the second.

`N#C/C(=C\c1ccc(O)c(O)c1)C(=O)NCCCCc1ccccc1` and `N#C/C(=C\c1ccc(O)c(O)c1)C(=O)Nc1ccccc1` are within error of each other in parasite growth: 155 ± 18% for the first, 141 ± 23% for the second.

`Cc1cc(C(=O)O)sc1C(N)C(=O)O` (stereo not drawn) and `C[C@](N)(Cc1ccc(O)c(O)c1)C(=O)O` [L-(-)- α-Methyldopa] are within error of each other in parasite growth: 126 ± 5.2% for the first, 146 ± 39% for the second.

Compared with `CC1(C)CCC(C)(C)c2cc(C(=O)Nc3ccc(C(=O)O)cc3)ccc21`, `COc1ccc(NC(=O)c2ccc(-c3ccc(-c4noc(C)n4)cc3C)cc2)cc1N1CCN(C)CC1` is lower in parasite growth: 113 ± 4.7% for the first, < 0% for the second.

Going from `CC[C@@H]1C(=O)OC[C@@H]1Cc1cncn1C` [Pilocarpine hydrochloride] to `CC1CCN(CCCC(=O)c2ccc(F)cc2)CC1` [Melperone hydrochloride], the parasite growth rises from 76.5 ± 19% to 126 ± 12%.

First: CC(C)NCC(O)COc1ccc(CC(N)=O)cc1 (racemic) [(RS)-Atenolol]
Second: CC(C)NCC(O)COc1ccc(COCCOC(C)C)cc1 (racemic) [(±)-Bisoprolol hemifumarate]
The parasite growth of the first is higher: 103 ± 7.6% for the first, 77.7 ± 0.94% for the second.

Going from `CCC(C)N(C)C(=O)c1cc2ccccc2c(-c2ccccc2Cl)n1` (stereo not drawn) to `CCOc1cc(C(=O)Nc2ccc(Cl)c(-c3nc4ccccc4[nH]3)c2)cc(OCC)c1OCC`, the parasite growth falls from 85.5 ± 33% to 23.3 ± 3.9%.

First: COc1ccc(Nc2nccc(NCCO)n2)cc1 [Cardiogenol C hydrochloride]
Second: C=CC(=O)c1ccc2ccccc2c1
The parasite growth of the first is higher: 122 ± 4.2% for the first, 70.4 ± 7.8% for the second.

`C1COC(NC(C2CC2)C2CC2)=N1` [Rilmenidine hemifumarate] and `c1ccc(C(O[C@@H]2CCCN(CCc3ccc4c(c3)OCO4)C2)c2ccccc2)cc1` [Zamifenacin fumarate] are within error of each other in parasite growth: 125 ± 13% for the first, 128 ± 20% for the second.

`CN(CCOc1ccc(-c2ccc3c(c2)OCO3)cc1C(C)(C)C)CC(=O)O` and `NC(=O)N1C(=O)/C(=C(\O)c2cccs2)c2cc(Cl)ccc21` [Tenidap] are within error of each other in parasite growth: 110 ± 38% for the first, 134 ± 18% for the second.

First: O=C1C(SCCO)=C(SCCO)C(=O)c2ccccc21
Second: CCc1nn(CCCN2CCN(c3cccc(Cl)c3)CC2)c(=O)n1CCOc1ccccc1 [Nefazodone hydrochloride]
The parasite growth of the first is higher: 180 ± 14% for the first, 139 ± 7.4% for the second.

`NC(=O)c1ccc2[nH]ccc2c1` and `O=[N+]([O-])c1cccc2c[nH]nc12` are within error of each other in parasite growth: 91.2 ± 12% for the first, 97.2 ± 10% for the second.

`CC1Nc2ccc(Cl)cc2S(=O)(=O)N1` (stereo not drawn) and `CN1CCN2c3ncccc3Cc3ccccc3C2C1` (stereo not drawn) [Mirtazepine] are within error of each other in parasite growth: 105 ± 84% for the first, 92.3 ± 34% for the second.

Reference: the supplement of paper PMC4894684
